KDM5B inhibitor: inhibitors of human KDM5B histone demethylase; KDM5B demethylase, FDH-coupled NADH fluorescence (FDH is formaldehyde dehydrogenase); Potency, µM (top dose mostly 57.7 µM), most hits filed as inhibitors; hit rate 2.6% among 220,000; AID 1347165; active = well fitted inhibition curve with a large enough effect; inconclusive = small, poorly fitted or top-dose-only effect; inactive = no such curve, though single readings can be large or run the other way; also: potency is read from the fitted curve at half-maximal effect; 0% is about no effect; nearly all actives have a fitted effect of over 70% in size
Target sequence (Q9UGL1 whole entry, looked up): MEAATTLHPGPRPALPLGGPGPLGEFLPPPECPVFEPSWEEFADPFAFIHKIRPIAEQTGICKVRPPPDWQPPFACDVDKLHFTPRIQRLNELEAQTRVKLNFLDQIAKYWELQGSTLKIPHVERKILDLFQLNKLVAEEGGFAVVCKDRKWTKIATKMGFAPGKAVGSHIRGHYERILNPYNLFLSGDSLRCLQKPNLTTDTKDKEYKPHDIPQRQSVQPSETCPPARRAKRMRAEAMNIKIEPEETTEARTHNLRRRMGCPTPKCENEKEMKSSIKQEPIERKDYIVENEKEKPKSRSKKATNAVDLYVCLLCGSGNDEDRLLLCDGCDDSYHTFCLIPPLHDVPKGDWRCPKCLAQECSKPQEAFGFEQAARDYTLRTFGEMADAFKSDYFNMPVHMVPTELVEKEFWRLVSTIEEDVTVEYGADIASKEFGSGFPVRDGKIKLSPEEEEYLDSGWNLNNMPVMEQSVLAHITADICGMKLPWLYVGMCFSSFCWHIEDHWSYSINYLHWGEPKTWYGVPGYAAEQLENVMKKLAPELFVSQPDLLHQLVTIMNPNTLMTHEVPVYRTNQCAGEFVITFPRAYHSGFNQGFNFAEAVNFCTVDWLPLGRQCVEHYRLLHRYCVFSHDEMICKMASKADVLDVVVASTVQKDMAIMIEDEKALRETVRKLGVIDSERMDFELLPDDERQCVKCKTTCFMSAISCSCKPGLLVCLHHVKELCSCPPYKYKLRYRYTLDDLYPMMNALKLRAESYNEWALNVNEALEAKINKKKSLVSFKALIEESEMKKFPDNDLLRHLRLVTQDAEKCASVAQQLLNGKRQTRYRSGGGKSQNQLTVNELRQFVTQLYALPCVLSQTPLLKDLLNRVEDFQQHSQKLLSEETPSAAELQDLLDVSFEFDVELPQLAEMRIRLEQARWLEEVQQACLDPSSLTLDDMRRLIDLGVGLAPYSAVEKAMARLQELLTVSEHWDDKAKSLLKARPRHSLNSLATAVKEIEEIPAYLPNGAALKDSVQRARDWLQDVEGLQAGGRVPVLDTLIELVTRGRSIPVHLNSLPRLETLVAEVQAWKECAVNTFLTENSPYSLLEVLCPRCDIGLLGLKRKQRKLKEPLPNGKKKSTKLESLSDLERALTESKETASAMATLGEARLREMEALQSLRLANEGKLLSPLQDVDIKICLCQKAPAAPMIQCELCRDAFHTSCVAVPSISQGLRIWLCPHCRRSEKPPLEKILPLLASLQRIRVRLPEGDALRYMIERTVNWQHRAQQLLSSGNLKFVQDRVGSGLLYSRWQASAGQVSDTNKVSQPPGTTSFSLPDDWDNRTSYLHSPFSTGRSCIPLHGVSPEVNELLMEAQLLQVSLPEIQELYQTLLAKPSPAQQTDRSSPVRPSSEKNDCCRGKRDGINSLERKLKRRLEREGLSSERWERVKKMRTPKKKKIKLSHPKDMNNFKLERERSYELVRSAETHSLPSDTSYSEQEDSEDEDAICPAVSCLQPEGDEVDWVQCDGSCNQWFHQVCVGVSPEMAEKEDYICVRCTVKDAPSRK
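KDM5BΔAP (200 nM final) in 50 mM HEPES pH 7.5, 0.01% Tween-20 was preincubated 10 min at RT with compound over a concentration range. Substrate mix (H3K4me3 12.5 µM, α-KG 25 µM, Fe²⁺, ascorbate, NAD⁺, FDH) was added, and NADH fluorescence change over 30 min gave dose-response curves.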
IP6K1 inh: inhibitors of human IP6K1; Q92551; hit rate 0.81% among 140,000; AID 1645851; activity change, % (series mostly up to about 58 µM); IP6K1 kinase, ADP-Glo luminescence, 2 h; active compounds read low; in the data active = activity change below about -25%; also: % is scaled to controls: 0 for no effect and ±100 for the full control effect
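ADP-Glo luminescence measures ADP made by human IP6K1 during a 2 h RT reaction with ATP/IP6 (mix at 1.3 mM/130 uM); top library doses 57.5 and 19.1 uM final.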
* = called active by the depositor; i = inactive; ? = inconclusive; / = not tested or not shown; ! = not confirmed by another sample. Only some compounds are listed: those with a hit (about 2.8% of all), similar ones and a draw of the others.

SMILES	KDM5B inhibitor	IP6K1 inh
CCCCN(Cc1cccnc1)C(=O)c1cnc(-c2ccc(C)cc2)[nH]c1=O	i	9
Cc1ccc(C(=O)OCC(=O)Nc2cccc(N3CCCC3=O)c2)c(O)c1	i	/
COC(=O)CNC(=O)C1CCCN(c2nc3ncccc3o2)C1 (stereo unspecified)	28µM*	9
CCNC(=O)N1CC[C@@H](CC(=O)O)[C@@H](CC2=NCCc3cc(OC)ccc32)C1	?	12
CNCc1cccs1	i	/
CC(C)N1CC[C@@H]2[C@H]1C(=O)NC[C@H](CCC(=O)N1CCc3ccccc31)N2C	i	-1
COc1ccc2[nH]c3c(c2c1)CCNC31CCN(C(=O)CNC(C)=O)CC1	?	0
CC(C)c1ccc(CNC(=O)c2noc(-c3ccc4c(c3)OCO4)n2)cc1	25µM*	-7
CN(C)C[C@@H]1CN(c2ccncn2)C[C@H]1NC(=O)Cn1c(=O)oc2ccccc21	i	-3
COCC(=O)N1CCCn2cc(-c3cccc(C#N)c3)nc21	25µM*	2
COCCNC(=O)c1ccc2c(c1)N(C)C(CC(=O)NCc1ccccn1)CO2 (stereo unspecified)	28µM*	-16
Cc1ccc(C(=O)N2CCCC3(C2)Nc2cccnc2NC3=NC2CCCC2)cc1F (stereo unspecified)	28µM*	1
CCCS(=O)(=O)N1CCC(Oc2nccnc2N2CCOCC2)C1 (stereo unspecified)	i	3
Cc1ccc(-c2ccc3nnc(CNC(=O)c4cnccn4)n3n2)cc1	13µM*	13
CCOC(=O)C[C@@H]1C[C@@H](C(C)C)[C@H](CNS(=O)(=O)c2ccc(OC)cc2)C=C1C	?	-6
Cc1ncc(CO)c(CN2CCCC3(Cc4ccccc4CNC3=O)C2)c1O (stereo unspecified)	79µM*	8
O=C1NC2(CCN(C(=O)OCc3ccccc3)C2)N=C1c1ccccn1 (stereo unspecified)	25µM*	3
Cn1nccc1-c1ccc2ncn(Cc3ccccn3)c(=O)c2n1	?	5
Cc1ccc(-c2nnc3ccc(N4CCCCC4)nn23)nc1	32µM*	-4
CCn1nc(C(=O)Nc2nc(C)c(C(C)=O)s2)c2ccccc2c1=O	i	/
COC(=O)c1c(NC(C)=O)c2cc(NC3CCN(C(C)=O)CC3)cnc2n1CC1CCCO1 (stereo unspecified)	20µM*	8
c1cc2nc(C3CCN(C4CCCCC4)C3)[nH]c2cn1 (stereo unspecified)	40µM*!	1
Cc1cccc(OC[C@H]2C[C@@H](NC(=O)c3ccccc3)[C@H](O)[C@@H]2O)n1	35µM*	5
CCCCCNC(=O)c1ccc2c(c1)nc(C)n2-c1cccc(C)c1	i	4
CCCCn1cnc2c1c(=O)n(CC(O)c1ccccc1)c(=O)n2CC(C)C (stereo unspecified)	i	/
SMILES	KDM5B inhibitor	IP6K1 inh
Cc1cc(Nc2ccccc2C)c2c([N+](=O)[O-])cc(C)c(C)c2n1	i	/
O=C(Nc1ccc2c(c1)OCCO2)N1CCC(Cc2noc(C3CCOCC3)n2)C1 (stereo unspecified)	?	-8
CC(C)NC(=O)c1cc2c(=O)n3ccccc3nc2s1	i	/
COc1ccc(CC(=O)NC(C)C(=O)N2CCN(c3ccccn3)CC2)c(Cl)c1 (stereo unspecified)	?	23
O=C(C1CCCCC1)N1CC[C@](O)(c2ccccc2)[C@H](N2CCCC2)C1	8.9µM*	22
CCN1CCN(C(C(=O)O)c2c[nH]c3cc(NC(=O)c4ccccc4)ccc23)CC1 (stereo unspecified)	i	/
CN1CCCC[C@]2(C[C@H](CO)[C@H](c3ccccc3)N2C(=O)CC2CCCC2)C1=O	/	-6
Fc1ccc(-c2cccc(CN3CCOCC3)c2)c(Cl)c1	i	-3
CCOc1ccc(OCC)c(NC(=O)c2cc3n(n2)CC(c2ccc(Cl)cc2)OC3)c1 (stereo unspecified)	14µM*	26
O=C(Cn1ncc2ccccc2c1=O)Nc1ccc(OC2CCCC2)cc1	i	/
O=C(NCc1ccc(F)cc1)C1CCCN(C(=O)NCc2ccccc2)C1 (stereo unspecified)	i	/
Cc1ccc(-c2ccc3nnc(CNC(=O)c4cccnc4)n3n2)cc1	32µM*	-6
COc1cccc(-c2nc(-c3c(C)noc3C)cc3c2cc(C)n3CCN(C)C)c1	40µM*	-12
COCCNC(=O)COC(=O)c1cc(-c2cccc3ccccc23)nc2ccccc12	i	/
CCCNC(=O)CSc1c(CC)cnc2c1c(=O)n(C)c(=O)n2C	i	/
COc1ccccc1-c1ccc(CN2CCCCC2C(=O)NCc2ccccc2Cl)cc1 (stereo unspecified)	/	26
CCNc1ncc(C(=O)N2CCN(CCCCOC)CC2)cn1	25µM*	-11
COc1cc(/C=N/O)cc(Cl)c1OC(C)=O	i	/
CC(C)c1ccc(NC(=O)Cn2cc(S(=O)(=O)Cc3cccc(Cl)c3)c3ccccc32)cc1	i	3
O=C(NCc1ccccn1)c1ccc2nnc(Cc3ccco3)n2c1	/	2
Cc1cc2nc3ccc(=[N+](C)C)cc-3sc2cc1N	/	-21
O=C(NCc1ccc2nonc2c1)C1NCCc2[nH]cnc21 (stereo unspecified)	?	15
O=C(COc1ccccc1)N1C[C@@H]2C[C@H](C1)c1ccc(-c3cccc(C(F)(F)F)c3)c(=O)n1C2	22µM*	3
CCc1ccc(NCc2ccc(OC)c(Cn3ccnc3)c2)cc1	i	/
CC(=O)N1CCc2cc(S(=O)(=O)NCCCC(=O)N3CCC(CCOc4ccccc4)C3)ccc21 (stereo unspecified)	i	9
SMILES	KDM5B inhibitor	IP6K1 inh
COC(=O)CNC(=O)c1nc2cccnc2n(Cc2ccc(OC)cc2)c1=O	/	4
CCc1ccc(C(=O)COC(=O)Cc2ccc(-c3ccccc3)cc2)cc1	i	/
COc1cccc(-c2ccc(CN3CCCC(NC(=O)NC(C)C)C3)cc2)c1 (stereo unspecified)	/	4
Cc1ccc2c(C(=O)NCc3ccc(Cl)cc3)cnn2c1	35µM*	-13
C1CCC(c2nc(CCOCC3CCCC3)no2)NC1 (stereo unspecified)	28µM*	2
CCCCn1c(=O)[nH]c(=O)c2c1nc(COC(=O)/C=C/c1cc(Cl)c(OC)c(OCC)c1)n2C	i	/
CN1CCN(c2ccc(-c3cc4c(ccn4C)c(C(=O)NCCc4ccccn4)n3)cc2)CC1	?	95
COCCn1c(SCC(=O)c2cc(C)c(C)cc2C)nnc1-c1ccc(Cl)cc1	i	/
O=C(NCCCn1ccnc1)c1ccc(-c2ncc3cnc(-c4ccccc4)cn23)cc1	32µM*	-3
O=C(c1ccc2ccccc2c1)N(Cc1ccccc1)C1CC1	i	/
O=C(NCc1cccc(F)c1)C1CCN(c2nccc(Nc3ccccc3Cl)n2)CC1	/	-1
O=C1COc2ccc(-c3ccccc3)nc2CN1Cc1ccccc1	i	-10
COCCNC(=O)c1ccc2c(c1)N(C)C(CC(=O)NC1CCC1)CO2 (stereo unspecified)	28µM*	12
COc1ccc(-c2nc(C3CC3)nc3c2CCN(CC2CCCCC2)CC3)cc1	25µM*	-4
COc1cccc(C(=O)NC2CCN(c3nccc(Nc4ccccc4OC)n3)CC2)c1	/	0
O=C(Nc1c(NC2CCCC2)c2ccccc2oc1=O)c1ccc(Cl)cc1	i	/
O=C(Nc1ccc(Cl)cc1)c1nc2c(o1)CCN(CC1CC1)CC2	i	9
O=C(Nc1cccn2nc(C3CCC3)nc12)c1ccc(F)cc1	i	13
Cc1noc(-c2ccc(OC(F)(F)F)cc2)c1C(=O)NCCC(c1ccccc1)c1ccccc1	?	0
